Cruzain noTriton: inhibitors of Trypanosoma cruzi cruzain without detergent; purified cruzain, Z-FR-AMC fluorescence, no detergent; Potency, µM, without a hit: max response, negative = inhibition, most hits filed as inhibitors; 200,000 compounds, 2.3% hits; AID 1476;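 note: plate controls were enzyme without inhibitor for no effect and buffer without enzyme for full effect; nearly all actives have a fitted effect of over 40% in size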
Target sequence (P25779 123-467 limits assumed): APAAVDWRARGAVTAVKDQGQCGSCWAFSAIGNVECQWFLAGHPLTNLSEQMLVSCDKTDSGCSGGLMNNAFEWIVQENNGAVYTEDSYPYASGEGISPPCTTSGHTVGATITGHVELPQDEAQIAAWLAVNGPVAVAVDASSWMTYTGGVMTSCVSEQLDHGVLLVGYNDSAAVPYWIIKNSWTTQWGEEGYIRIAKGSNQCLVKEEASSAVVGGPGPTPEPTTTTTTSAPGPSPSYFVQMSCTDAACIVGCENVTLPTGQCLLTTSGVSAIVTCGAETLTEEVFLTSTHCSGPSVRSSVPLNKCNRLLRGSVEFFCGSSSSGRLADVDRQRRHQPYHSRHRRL
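Detergent-free condition (0.00005% Triton X-100) in acetate buffer pH 5.5 with DTT. 1.5 nM enzyme and compound were pre-mixed 15 min, then 2 uM Z-FR-AMC substrate added; reaction progress from fluorescence change between first and third reads (60 s).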
Cruzain Triton: inhibitors of Trypanosoma cruzi cruzain with detergent; P25779; purified cruzain, Z-FR-AMC fluorescence, 0.01% Triton; Potency, µM, for the others: max response, negative = inhibition, hits mostly inhibitors; 200,000 compounds, 0.43% hits;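 note: plate controls were neutral wells for no effect and buffer without enzyme for full effect; nearly all actives have a fitted effect of over 40% in size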
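Compounds were screened in titration against cruzain (1.5 nM) with 0.01% Triton X-100 to counter colloidal aggregation. Activity was the AMC fluorescence increase over 60 s after adding 2 uM Z-FR-AMC at pH 5.5.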
* hit, by the source's call; u = inconclusive. An excerpt weighted towards active compounds, which were near 2.6% of everything screened. Calls come from the whole dose curve; as a rule, active = well fitted curve in the direction sought with a large enough effect; inconclusive = small, poorly fitted or top-dose-only effect, or another doubt; inactive = no such curve, though single readings can be large; an effect the other way counts as inactive or inconclusive. Potency is the fitted concentration of half-maximal effect.

SMILES | Cruzain noTriton | Cruzain Triton
CCN1CCN(Cc2c(O)ccc3c(=O)c(Oc4ccccc4C(C)C)c(C(F)(F)F)oc23)CC1 | 3% | -3%
O=[N+]([O-])c1cc(S(=O)(=O)N2CCCC2)ccc1N/N=C/c1cccnc1 | 7% | -2%
CC(C(=O)N(C)C)N(C#N)c1nc(N(C)C)nc(N(C)C)n1 (stereo not drawn) | -13% | 2%
CCOc1ccc(CCNC(=O)c2c(C)oc3ncn(CC(C)C)c(=O)c23)cc1 | 4% | -2%
Cc1c(C(=O)N(C)Cc2ccccc2)sc2nc(-c3ccc(F)cc3)cn12 | 5% | -9%
C[C@@H]1CC[C@]2(C(=O)O)CC[C@]3(C)C(=CCC4[C@@]5(C)C[C@@H](O)[C@H](O)[C@@](C)(CO)C5[C@H](O)C[C@]43C)C2[C@H]1C (stereo partly drawn) | u | 0%
O=c1cnc2cnc(N3CCNCC3)nc2n1Cc1ccc(F)cc1 | -9% | -7%
CC1CCC(NC(=O)c2ccc3c(c2)N(Cc2cccc(F)c2)C(=O)c2ccccc2S3)CC1 (stereo not drawn) | u | 1%
Cc1occc1C(=O)N/N=C/C1=C(N2CCOCC2)C(=C\c2ccc(Cl)cc2Cl)/CC1 | 25µM* | -5%
O=C(Cc1nnc(NC(=O)Nc2ccccc2)s1)NCc1ccccc1 | -75% | -2%
Cc1cc(N)c2ccccc2[n+]1CCCCCCCCCCCCCC[n+]1c(C)cc(N)c2ccccc21 | 20µM* | 13µM*
Cc1cc(C(=O)Nc2sc3c(c2C#N)CCC(C)C3)no1 (stereo not drawn) | -7% | -2%
O=C1NCCCc2c1oc1cc(Br)c(O)c(Br)c21 | -10% | -1%
CN(C)c1ccc(-c2cncnc2NCc2ccccc2)cc1 | -2% | -1%
CCCCn1c(CCNC(=O)CC)nc2ccccc21 | -7% | 0%
Cc1ccccc1CN1C(=O)c2ccccc2Sc2ccc(C(=O)NCc3ccccc3)cc21 | 32µM* | 1%
Cc1cccc(NC2=CC(c3cccc(Br)c3)N(c3cccc(C)c3)C2=O)c1 (stereo not drawn) | u | -11%
O=C(Nc1nccs1)C1CCCN(S(=O)(=O)c2cccc3cccnc23)C1 (stereo not drawn) | 3% | 1%
COc1ccc(OC)c(-c2csc(NC(=O)CSc3ccccc3)n2)c1 | 4% | -6%
CCOC(=O)/C=c1\s/c(=C\c2ccc(C(F)(F)F)cc2)c(=O)n1CC(=O)NCc1ccco1 | u | -4%
COCCN1C(=O)N(c2cccc(OC)c2)C(=O)C1CC(=O)Nc1ccccc1 (stereo not drawn) | -4% | -2%
O=C1CCCC2=C1C(c1ccc(Br)cc1)c1c([nH]c(=S)[nH]c1=O)N2 (stereo not drawn) | 16µM* | 18µM*
Cc1csc2nc(COC(=O)CNC(=O)c3ccc(F)cc3)cc(=O)n12 | -14% | -11%
COc1ccc(NC(=O)Cn2c(=O)n(Cc3ccco3)c(=O)c3sc4ccccc4c32)c(OC)c1 | 3% | -3%
Cn1c(C(=O)NCc2ccc3c(c2)OCO3)cc2sccc21 | -13% | -3%
SMILES | Cruzain noTriton | Cruzain Triton
CCOc1ccccc1CNC(=O)CSc1n[nH]c(-c2ccccc2Cl)n1 | -1% | -2%
O=C(Nc1nc(-c2ccc(Cl)s2)cs1)c1cccs1 | u | -8%
COc1ccc(NC(=O)c2ncoc2-c2ccco2)cc1Cl | -3% | -3%
N#Cc1c(NC(=O)CSc2ncn(-c3ccccc3)n2)sc2c1CCCC2 | u | 2%
COc1ccc(N2CCN(CC(=O)Nc3nnc(-c4ccccc4)s3)CC2)cc1 | 25µM* | 1%
Cc1ccc(-c2cc(NC(=O)C(C)Oc3ccccc3F)on2)cc1 (stereo not drawn) | -10% | -11%
Cc1cc(C)c(S(=O)(=O)Nc2ccc3c(c2)CCC3)c(C)c1 | -8% | -8%
COc1ccc(C2=Nc3cccc4cccc(c34)N2)cc1 | 3.2µM* | -3%
COc1cccc(N2CC(NC(=O)C3CCCCC3)CC2=O)c1 (stereo not drawn) | -1% | -3%
Cc1ccc(-c2nnn(CC(=O)N(c3ccccc3)C(C(=O)NC(C)(C)C)c3cccs3)n2)o1 (stereo not drawn) | 6.3µM* | 0%
NS(=O)(=O)c1ccc(NS(=O)(=O)c2ccc(NC(=O)c3ccc(-c4ccccc4)cc3)cc2)cc1 | 13µM* | -25%
CCc1cccc(NCc2ccccc2-c2nnc(-c3ccccc3Cl)o2)c1 | 1% | -2%
CCCCCn1c(N)c(-c2nc3ccccc3o2)c2c([N+](=O)[O-])nn(C)c(=O)c21 | u | -7%
O=C(Cc1c[nH]c2ccccc12)Nc1nc2ccccc2[nH]1 | 25µM* | -26%
O=C1CC(N(CCc2ccccc2)C(=S)Nc2cc(Cl)ccc2Cl)C(=O)N1c1c(Cl)cccc1Cl (stereo not drawn) | 13µM* | 1%
O=C(NCCCN1CCN(c2ccccc2)CC1)c1nnc(Cc2c(F)cccc2Cl)o1 | -2% | -1%
Cc1ccc(OC/C(O)=C(\C#N)c2nc3ccccc3s2)cc1 | 20µM* | -3%
O=C(O)CCC(=O)NNC(=O)CCCOc1ccc(Cl)cc1Cl | -9% | 2%
O=[N+]([O-])c1cc(C(F)(F)F)ccc1N1CCN(S(=O)(=O)c2ccc3ccccc3c2)CC1 | 25µM* | 0%
Cc1ccc(CCNc2ncnc3onc(C)c23)cc1 | 9% | -3%
Oc1c(/C=N/Nc2cccc3cccnc23)ccc2ccccc12 | 32µM* | 0%
O=C(CN1CCCC1)N/N=C/c1ccc(-c2cccc(Cl)c2)o1 | -10% | -12%
CCC1CCc2c(sc(NC(=O)C3c4ccccc4Oc4ccccc43)c2C(N)=O)C1 (stereo not drawn) | 25µM* | -1%
CCn1c2ccccc2c2cc(NC(=O)c3cccc([N+](=O)[O-])c3)ccc21 | -4% | 4%
CCOC(=O)C1=C(C)Nc2sc(C(=O)c3ccc(OC)cc3)c(N)c2C1c1ccc(C(=O)OC)cc1 (stereo not drawn) | 32µM* | -3%
SMILES | Cruzain noTriton | Cruzain Triton
CCSc1nnc(NC(=O)c2cc3c(s2)CCCC3)s1 | 7.9µM* | 9%
Cc1ccc(Cc2nc3ccccc3nc2SCC(=O)NCCC(C)C)cc1 | -3% | 1%
CCOc1ccc(/C=C/C(=O)c2ccc(-c3ccccc3)cc2)cc1 | -29% | -11%
Clc1ccc2oc(-c3cccnc3NCc3ccccc3)nc2c1 | -6% | -14%
CCc1ccccc1NC(=O)CN1C(=O)CCSc2ccc(S(=O)(=O)N3CCCC3)cc21 | 10% | 0%
COc1ccccc1Nc1nc(-c2ccc(F)cc2)c2c(n1)-c1ccccc1OC2 | 10µM* | -5%
CCNc1ncc2ncc(=O)n(Cc3cccs3)c2n1 | -12% | 1%
Cc1cccc(NC(=O)/C(C#N)=C/c2ccc(C)o2)c1 | 2% | -9%
CCOc1ccccc1Nc1nc(-c2sc(NC(=O)c3ccccc3)nc2C)cs1 | 13µM* | -4%
Cc1cccc(-c2nc(S(=O)(=O)c3ccc(Cl)cc3)c(N3CCCCCC3)o2)c1 | -5% | -21%
O=C(Nc1nnc(CC2=CCCCC2)s1)c1cccs1 | -9% | -2%
Cc1ccc(Cl)cc1N1CCN(S(=O)(=O)c2ccc3[nH]c4c(c3c2)CCCCC4)CC1 | 5µM* | 0%
COc1ccccc1/C=C/c1nc(C#N)c(NCCc2ccccc2)o1 | 16µM* | -7%
CC1Cn2cc(C(=O)Nc3ccccc3C(F)(F)F)c(=O)c3c(Cl)ccc(c32)O1 (stereo not drawn) | -5% | 0%
COc1cccc(-c2cnc(NCc3ccccc3Cl)n2C)c1 | 1% | 0%
C=CCn1c(=O)n2ncnc2c2c3c(sc21)CCCC3 | -10% | 0%

Assay outcomes deposited in PubChem BioAssay by National Center for Advancing Translational Sciences (NCATS).
